# Measurements: PubChem BioAssay (EPA / NIEHS)
# Records with an inconclusive call do not appear. The source made the active and inactive calls. How the source made its calls, unless noted: active means hit-call score of the fitted dose curve at least 0.9, where 1 is the maximum; inactive means score below 0.9.
# What was measured:
# [1] = TOX21_PR_LUC_Followup_Antagonist_viability: Viability Assessment in the Tox21 HEK293 Progesterone Receptor (PR) Antagonism Luciferase Follow-Up Assay (AID 2283940; active means hit-call score of the fitted dose curve at least 0.9, where 1 is the maximum)
# How it was run: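 Loss of CellTiter-Glo ATP signal indicates cytotoxicity in HEK293-PR-A-luc cells grown in 10% charcoal-stripped FBS medium, seeded 3,000 per well and incubated 16 h with compound at 37C.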
# [2] = TOX21_PR_LUC_Followup_Agonist_viability: Viability Assessment in the Tox21 HEK293 Progesterone Receptor (PR) Agonism Luciferase Follow-Up Assay (AID 2283941; active means hit-call score of the fitted dose curve at least 0.9, where 1 is the maximum;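 further: loss of signal means cytotoxicity so actives lower viability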)
# How it was run: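 Seeding: HEK293-PR-A-luc, 3,000 cells/well, 5 h at 37C. Treatment: compound in DMSO, 16 h, 37C. Read: CellTiter-Glo ATP luminescence, signal loss taken as lower viability.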
# [3] = target: Nucleoli Translocation, AR (gene 367) (UniProt P10275); assay: UPITT_HCI_U2OS_AR_TIF2_Nucleoli_Antagonist: University of Pittsburgh U2OS Androgen Receptor-Transcriptional Intermediary Factor 2 (AR-TIF2) Antagonism High Content Imaging Assay for Nucleoli Translocation (AID 2283997; active means hit-call score of the fitted dose curve at least 0.9, where 1 is the maximum)
# Nucleoli Translocation, AR (gene 367), sequence (P10275 whole entry, looked up): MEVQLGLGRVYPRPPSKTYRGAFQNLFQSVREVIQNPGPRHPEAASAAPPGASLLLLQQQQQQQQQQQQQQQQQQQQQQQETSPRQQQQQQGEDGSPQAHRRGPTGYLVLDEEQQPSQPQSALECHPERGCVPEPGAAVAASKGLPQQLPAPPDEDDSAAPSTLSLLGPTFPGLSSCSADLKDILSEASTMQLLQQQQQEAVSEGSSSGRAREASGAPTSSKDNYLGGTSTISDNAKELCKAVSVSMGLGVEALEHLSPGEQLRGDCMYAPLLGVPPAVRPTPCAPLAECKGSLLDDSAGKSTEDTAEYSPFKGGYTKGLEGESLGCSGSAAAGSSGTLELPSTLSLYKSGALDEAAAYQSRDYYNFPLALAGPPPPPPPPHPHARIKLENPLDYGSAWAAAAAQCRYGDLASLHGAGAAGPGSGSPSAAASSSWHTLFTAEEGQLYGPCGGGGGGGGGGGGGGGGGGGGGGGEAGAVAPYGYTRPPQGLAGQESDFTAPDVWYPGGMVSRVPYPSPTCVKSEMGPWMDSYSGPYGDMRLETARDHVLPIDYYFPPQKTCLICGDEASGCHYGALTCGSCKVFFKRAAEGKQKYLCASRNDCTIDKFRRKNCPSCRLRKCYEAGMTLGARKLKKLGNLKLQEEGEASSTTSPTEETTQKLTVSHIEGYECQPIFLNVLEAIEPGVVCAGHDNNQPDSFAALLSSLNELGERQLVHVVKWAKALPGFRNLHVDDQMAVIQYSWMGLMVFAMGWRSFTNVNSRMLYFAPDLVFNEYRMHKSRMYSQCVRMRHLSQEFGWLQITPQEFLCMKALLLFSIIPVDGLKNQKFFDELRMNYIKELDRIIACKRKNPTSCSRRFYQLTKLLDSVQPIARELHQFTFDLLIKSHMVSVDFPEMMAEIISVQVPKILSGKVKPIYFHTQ
# How it was run: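 Antagonism is read as loss of nucleolar AR-RFP signal relative to DHT, imaged in U2OS cells also carrying GFP-TIF2. Compounds screened at 20 uM final, 0.2% DMSO; primary actives retested in triplicate.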
# [4] = target: Ratio of Nucleoli Translocation and Cytoplasm, AR (gene 367) (UniProt P10275); assay: UPITT_HCI_U2OS_AR_TIF2_Nucleoli_Cytoplasm_Ratio_Agonist: University of Pittsburgh U2OS Androgen Receptor-Transcriptional Intermediary Factor 2 (AR-TIF2) Agonism High Content Imaging Assay for Ratio of Nucleoli Translocation and Cytoplasm (AID 2284000; active means hit-call score of the fitted dose curve at least 0.9, where 1 is the maximum;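 further: hits raise the red nucleolar to cytoplasm ratio above vehicle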)
# Ratio of Nucleoli Translocation and Cytoplasm, AR (gene 367), sequence (P10275 whole entry, looked up): as above
# How it was run: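 Compounds tested at 20 uM final in primary screen (0.2% DMSO) and 0.195-50 uM final in dose-response (0.5% DMSO). Imaging of human U2OS cells bearing RFP-AR and GFP-TIF2; endpoint is nucleoli/cytoplasm red signal ratio, positive direction relative to DMSO.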
# [5] = CCTE_Shafer_MEA_acute_spike_number: CCTE's Neural Acute Assay for Total Number of Spikes, Shafer Lab (AID 2284008)
# How it was run: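 Primary rat cortical neurons on 16-electrode MEA wells; on DIV 13 or 15, 40-min baseline then 40-min recording with compound (0.03-40 uM) at 37 C. Spikes detected at 8x rms noise; percent change versus baseline, DMSO as negative control.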
# [6] = CCTE_Shafer_MEA_acute_firing_rate_mean: CCTE's Neural Acute Assay for Mean Firing Rate, Shafer Lab (AID 2284009);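 further: analyzed for loss of signal so actives lower firing rate relative to DMSO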
# How it was run: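 Primary rat cortical neurons on 16-electrode MEA wells were exposed on DIV 13 or 15 to compound (0.03-40 uM). Spike counts per recording time, averaged over electrodes, were compared between 40-min baseline and 40-min post-exposure recordings as percent change.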
# [7] = CCTE_Harrill_HTTr_Viability_MCF7: CCTE's 6-hour Cell Viability Assessment for the High-Throughput Transcriptomics (HTTr) Platform, in MCF-7 cells cultured in DMEM + 10% fetal bovine serum, Harrill Lab (AID 2284010)
# How it was run: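 Eight-point concentration series, six-hour exposure. Propidium iodide exclusion imaged to assess membrane integrity as a cytotoxicity readout; bidirectional fitting was done with DMSO as negative control and activity baseline.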
# [8] = CCTE_Harrill_HTTr_Apoptosis_MCF7: CCTE's 6-hour Apoptosis Assessment for the High-Throughput Transcriptomics (HTTr) Platform, in MCF-7 cells cultured in DMEM + 10% fetal bovine serum, Harrill Lab (AID 2284011)
# How it was run: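 MCF-7 cells in DMEM + 10% fetal bovine serum were exposed to chemicals for 6 hours over an eight-point dilution series. Caspase-3/7 activation was imaged by high content imaging with CellEvent Caspase 3/7 Green; bidirectional fitting used DMSO as baseline.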
smiles,measurement,setting,value
C[C@H]1C[C@H]2[C@@H]3CCC4=CC(=O)C=C[C@]4(C)[C@@]3(F)[C@@H](O)C[C@]2(C)[C@@]1(O)C(=O)COP(=O)(O)O,outcome,[1],inactive
same,outcome,[2],inactive
CCCCCCCCCCCCCOS(=O)(=O)O,outcome,[3],inactive
same,outcome,[4],inactive
COc1cc(C=O)ccc1OC(=O)C(C)C,outcome,[5],inactive
same,outcome,[6],inactive
same,outcome,[7],inactive
same,outcome,[8],inactive
O=C(Oc1ccccc1)c1ccc(O)cc1,outcome,[2],inactive
NCCCCCCN,outcome,[7],inactive
same,outcome,[8],inactive
NC(N)=NC(=O)c1nc(Cl)c(N)nc1N,outcome,[7],inactive
same,outcome,[8],inactive
C=CCOC(=O)CCC1CCCCC1,outcome,[5],inactive
same,outcome,[6],inactive
same,outcome,[7],inactive
same,outcome,[8],inactive
Cc1ccc(O)c(C(C)(C)C)c1,outcome,[7],inactive
same,outcome,[8],inactive
O=C1C(c2[nH]c3ccc(S(=O)(=O)O)cc3c2O)=Nc2ccc(S(=O)(=O)O)cc21,outcome,[7],inactive
same,outcome,[8],inactive
CC(C)=CCCC(C)=CCCC(C)=CCO,outcome,[7],inactive
same,outcome,[8],inactive
CC(C)=CCO,outcome,[7],inactive
same,outcome,[8],inactive
CCC(C)CCCC(C)(C)O (stereo not drawn),outcome,[7],inactive
same,outcome,[8],inactive
Cc1c(Cl)c(=O)oc2cc(O)ccc12,outcome,[7],inactive
same,outcome,[8],inactive
CC(C)[C@H]1CC[C@@H](C)CC1=O,outcome,[7],inactive
same,outcome,[8],inactive
CNCCCC12CCC(c3ccccc31)c1ccccc12,AC50,[7],47.3 µM (active)
same,outcome,[8],inactive
O=C(O)CN(CCN(CC(=O)O)CC(=O)O)CCN(CC(=O)O)CC(=O)O,outcome,[7],inactive
same,outcome,[8],inactive
O=C(O)COCCN1CCN(C(c2ccccc2)c2ccc(Cl)cc2)CC1 (stereo not drawn),outcome,[7],inactive
same,outcome,[8],inactive
CC(=O)C(=O)O,outcome,[7],inactive
same,outcome,[8],inactive
CC(=O)/C=C/C1=C(C)CCCC1(C)C,outcome,[7],inactive
same,outcome,[8],inactive
CC(C)(Oc1ccc(CCNC(=O)c2ccc(Cl)cc2)cc1)C(=O)O,outcome,[7],inactive
same,outcome,[8],inactive
CCCCCCCCCC=O,outcome,[7],inactive
same,outcome,[8],inactive
CC(=O)OCCOC(C)=O,outcome,[7],inactive
same,outcome,[8],inactive
CC(=O)OCC=Cc1ccccc1,outcome,[7],inactive
same,outcome,[8],inactive
Cc1ccc(C=O)cc1,outcome,[7],inactive
same,outcome,[8],inactive
COc1cc2ncnc(Nc3cccc(Cl)c3)c2cc1OC,outcome,[7],inactive
same,outcome,[8],inactive
OCCOCCOCCOCCO,outcome,[7],inactive
same,outcome,[8],inactive
CC(CCO)CCc1ccccc1 (stereo not drawn),outcome,[7],inactive
same,outcome,[8],inactive
COC(C)CCO (stereo not drawn),outcome,[7],inactive
same,outcome,[8],inactive
O=C(O)c1ccc([N+](=O)[O-])cc1,outcome,[7],inactive
same,outcome,[8],inactive
Cc1c(N(C)C)c(=O)n(-c2ccccc2)n1C,outcome,[7],inactive
same,outcome,[8],inactive
CN(C)C(=N)N=C(N)N,outcome,[5],inactive
same,outcome,[6],inactive
same,outcome,[7],inactive
same,outcome,[8],inactive
CN(CCOc1ccc(CC2SC(=O)NC2=O)cc1)c1ccccn1 (stereo not drawn),outcome,[7],inactive
same,outcome,[8],inactive
CNC(=O)Oc1ccc2c(c1)[C@]1(C)CCN(C)[C@@H]1N2C,outcome,[7],inactive
same,outcome,[8],inactive
CCCCO,outcome,[7],inactive
same,outcome,[8],inactive
O=[N+]([O-])c1cc(C(F)(F)F)ccc1Cl,outcome,[7],inactive
same,outcome,[8],inactive
Cc1cc(C2(c3cc(C)c(O)cc3C)OS(=O)(=O)c3ccccc32)c(C)cc1O,outcome,[5],inactive
same,outcome,[6],inactive
same,outcome,[7],inactive
same,outcome,[8],inactive
Clc1ccc2c(c1)C(N1CCNCC1)=Nc1ccccc1O2,outcome,[7],inactive
same,outcome,[8],inactive
Cc1ccc(C(C)C)cc1O,outcome,[7],inactive
same,outcome,[8],inactive
O=C(O)c1cn(C2CC2)c2cc(N3CCNCC3)c(F)cc2c1=O,outcome,[7],inactive
same,outcome,[8],inactive
Cc1cccc(C)c1C,outcome,[7],inactive
same,outcome,[8],inactive
CC(c1cc2ccccc2s1)N(O)C(N)=O (stereo not drawn),outcome,[7],inactive
same,outcome,[8],inactive
CC1CCC(C(C)(C)O)CC1 (stereo not drawn),outcome,[7],inactive
same,outcome,[8],inactive
CC(C)Oc1ccccc1O,outcome,[7],inactive
same,outcome,[8],inactive
CC1(C)[C@H]2CC[C@]1(C)[C@H](O)C2,outcome,[7],inactive
same,outcome,[8],inactive
CC1=CCC(O)(C(C)C)CC1 (stereo not drawn),outcome,[7],inactive
same,outcome,[8],inactive
O=C(Nc1ccccc1)c1cc([N+](=O)[O-])ccc1Cl,outcome,[7],inactive
same,outcome,[8],inactive
O=C(O)c1ccc(C(=O)O)cc1,outcome,[7],inactive
same,outcome,[8],inactive
NC(=O)NC1NC(=O)NC1=O (stereo not drawn),outcome,[7],inactive
same,outcome,[8],inactive
CN1Cc2c(N)cccc2C(c2ccccc2)C1 (stereo not drawn),outcome,[7],inactive
same,outcome,[8],inactive
Cc1ccc(C=O)s1,outcome,[7],inactive
same,outcome,[8],inactive
CC1CC(OC(=O)c2ccccc2O)CC(C)(C)C1 (stereo not drawn),outcome,[7],inactive
same,outcome,[8],inactive
O=C[C@H](O)[C@H](O)[C@H](O)CO,outcome,[7],inactive
same,outcome,[8],inactive
COc1ccc(O)cc1,outcome,[7],inactive
same,outcome,[8],inactive
CC1CCC2CC1C2(C)C (stereo not drawn),outcome,[7],inactive
same,outcome,[8],inactive
CCCCCCCCCCCCCCCC(=O)O,outcome,[7],inactive
same,outcome,[8],inactive
S=C(S)NCCNC(=S)S,outcome,[7],inactive
same,outcome,[8],inactive
OCCN1CCNCC1,outcome,[7],inactive
same,outcome,[8],inactive
CCN(CC)c1ccc2c(-c3ccccc3C(=O)O)c3ccc(=[N+](CC)CC)cc-3oc2c1,AC50,[7],0.394 µM (active)
same,outcome,[8],inactive
